Sampled rows, rich in hits. Any-hit rate of the full collection: about 1.6%.
Akt phos inh = HTS Assay for Inhibitors of Akt Phophorylation: Primary Screen. Neuro2A IGF-stimulated pAkt S473 HTRF, 20 min; stronger effect = lower value. activity change, % for hits at 50 µM. actives 0.32% (n = 360,000); in the data active = activity change below about -80%; inconclusive = mostly about -51% to -80%; also: % is scaled to controls: 0 for no effect and ±100 for the full control effect
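Single-point screen (50 µM final compound) in Neuro2A cells stimulated 20 min with 6 nM IGF at 37 deg C. After lysis, Ser473-phosphorylated Akt read by HTRF (ex 330 nm, em 615/665 nm) as the 665/615 ratio.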
KCNH2 3.1 inh = qHTS for Inhibitors of KCHN2 3.1: Mutant qHTS; Potassium voltage-gated channel subfamily H member 2, brain isoform KCNH2 3.1 (human); U2OS KCNH2 3.1, thallium flux FluxOr; stronger effect = lower value; activity change, % (tested at about 1.8 µM); actives 0.95% (n = 340,000);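 active = maximum activity change below -70%; inconclusive = maximum activity change from -70% to -50%; inactive = maximum activity change above -50%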;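 also: thallium influx rate constant from kinetic fluorescence after stimulation buffer; % is scaled to controls: 0 for no effect and ±100 for the full control effect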
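Thallium flux via FluxOr fluorescence (Red40 quencher, 45 min loading) in U2OS cells virally expressing the KCNH2 3.1 isoform (1.77 x 10^8 /mL virus, overnight at 37 C). Rate constants from 2-min kinetic reads post-stimulation, normalised to positive and negative controls.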
gsp antagonist = qHTS for Antagonists of gsp, the Etiologic Mutation Responsible for Fibrous Dysplasia/McCune-Albright Syndrome: qHTS; gsp-mutant cells, cAMP HTRF, 30 min; Potency, µM (highest dose often 76.9 µM), for inactives: at the top dose activity change, negative = inhibition, usual class: inhibitors; actives 0.4% (n = 340,000); AID 624288, 2012; calls by dose curve; cell line not stated here;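 also: intracellular cAMP measured with PDE inhibitor Ro 20-1724 present during compound exposure; potency is read from the fitted curve at half-maximal effect; % is scaled to controls: 0 for no effect and ±100 for the full control effect; nearly all actives have a fitted effect of over 65% in size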
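HTRF cAMP measurement after 30 min RT detection following 30 min, 37C compound treatment alongside […] (added as 300 uM solution) in G418-selected cells seeded at 2000/well and grown 16–24 h.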
Glioma ERSR ind = qHTS for Inducers of the Endoplasmic Reticulum Stress Response (ERSR) in Human Glioma: qHTS | U87-MG GRP78 promoter luciferase reporter, 16 h | Potency, µM, without a hit: top-dose activation, most hits filed as activators | actives 0.02% (n = 420,000) | AID 602332, 2012; active = well fitted activation curve with a large enough effect; inconclusive = small, poorly fitted or top-dose-only effect; inactive = no such curve, though single readings can be large or run the other way; also: potency is read from the fitted curve at half-maximal effect; series mostly up to about 76 µM; % of control where 0% means no effect; nearly all actives have a fitted effect of over 35% in size
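Stably transfected U87-MG human glioma cells carrying a GRP78-based luminescent sensor were seeded at 1000 cells/well, pin-dosed with compounds and incubated 16 h. Luciferase reagent was then added, and end-point luminescence was read after 10 min at room temperature.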
hERG WT inh = qHTS for Inhibitors of KCHN2 3.1: Wildtype qHTS; AID 720551, 2013; activity change, % at 1.84 µM; Voltage-gated inwardly rectifying potassium channel KCNH2 (Homo sapiens), Q12809; actives 0.37% (n = 340,000); U2OS, BacMam KCNH2, thallium flux FluxOr; stronger effect = lower value;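 active = maximum activity change below -70%; inconclusive = maximum activity change between -70% and -50%; inactive = maximum activity change above -50%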; also: % is scaled to controls: 0 for no effect and ±100 for the full control effect
Target sequence (Q12809 whole entry, looked up): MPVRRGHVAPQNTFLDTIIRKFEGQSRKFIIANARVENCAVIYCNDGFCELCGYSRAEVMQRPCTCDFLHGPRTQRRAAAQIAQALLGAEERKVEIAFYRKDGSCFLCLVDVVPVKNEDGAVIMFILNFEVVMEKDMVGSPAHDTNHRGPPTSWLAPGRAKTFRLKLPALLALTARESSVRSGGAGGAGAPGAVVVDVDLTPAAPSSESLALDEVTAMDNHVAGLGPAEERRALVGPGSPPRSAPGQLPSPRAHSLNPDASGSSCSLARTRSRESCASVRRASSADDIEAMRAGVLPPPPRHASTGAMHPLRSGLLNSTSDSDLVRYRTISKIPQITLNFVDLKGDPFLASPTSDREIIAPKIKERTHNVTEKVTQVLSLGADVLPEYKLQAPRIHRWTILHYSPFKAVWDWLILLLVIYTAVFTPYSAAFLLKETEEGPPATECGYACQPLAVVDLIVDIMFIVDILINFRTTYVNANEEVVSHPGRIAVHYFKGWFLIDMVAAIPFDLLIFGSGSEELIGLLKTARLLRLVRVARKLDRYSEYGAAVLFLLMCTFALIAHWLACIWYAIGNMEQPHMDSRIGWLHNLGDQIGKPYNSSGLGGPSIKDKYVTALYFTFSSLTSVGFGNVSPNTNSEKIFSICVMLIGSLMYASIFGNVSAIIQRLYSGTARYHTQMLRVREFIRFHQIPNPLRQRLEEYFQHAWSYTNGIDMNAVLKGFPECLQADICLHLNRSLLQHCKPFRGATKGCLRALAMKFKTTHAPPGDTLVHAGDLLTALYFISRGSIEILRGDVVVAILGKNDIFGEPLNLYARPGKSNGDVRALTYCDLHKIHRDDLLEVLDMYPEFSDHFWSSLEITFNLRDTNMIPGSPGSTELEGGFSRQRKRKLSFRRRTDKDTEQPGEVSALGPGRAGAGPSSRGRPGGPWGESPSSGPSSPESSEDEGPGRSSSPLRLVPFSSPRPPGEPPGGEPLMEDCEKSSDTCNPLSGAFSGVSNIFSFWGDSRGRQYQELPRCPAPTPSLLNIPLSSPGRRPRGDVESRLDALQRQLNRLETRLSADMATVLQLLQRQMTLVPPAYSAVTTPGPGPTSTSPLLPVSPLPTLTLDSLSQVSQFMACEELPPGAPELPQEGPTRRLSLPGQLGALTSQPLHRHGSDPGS
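U2OS cells transduced with wild-type KCNH2 virus are loaded with FluxOr dye for 45 min, and thallium flux is measured in kinetic reads before and after stimulation buffer. Rate constants are normalized to DMSO controls.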
gsp agonist = qHTS for Agonist of gsp, the Etiologic Mutation Responsible for Fibrous Dysplasia/McCune-Albright Syndrome: qHTS; actives 0.13% (n = 340,000); Potency, µM (top dose mostly 76.9 µM), for the others: at the highest dose activation (cAMP increase), hits mostly activators; gsp mutant cells, cAMP HTRF, 30 min; active = well fitted activation curve with a large enough effect; inconclusive = small, poorly fitted or top-dose-only effect, or another doubt; inactive = no such curve, though single readings can be large or run the other way; cell line not stated here;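 also: phosphodiesterase inhibitor Ro 20-1724 added with compounds to block cAMP breakdown; potency is read from the fitted curve at half-maximal effect; nearly all actives have a fitted effect of over 60% in size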
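Cells in DMEM/10% FBS with G418 were pretreated with compounds in DMSO plus […] (300 uM stock) for 30 min at 37C. cAMP was measured by HTRF (cAMP-d2 plus anti-cAMP antibody-K) after 30 min at room temperature.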
* marks the source's active call; other numbers are inactive results; i = inactive; ? = inconclusive; nt = no result shown; + = active, no number; [ ] = remark or other dose.

SMILES	Akt phos inh	KCNH2 3.1 inh	gsp antagonist	Glioma ERSR ind	hERG WT inh	gsp agonist
Cc1ccc(NC(=O)Nc2ccno2)cc1	i	-112*	0%	-3%	1	-13%
OCC1(CCOc2ccccc2)CCN(Cc2ccncc2)CC1	i	-1	-1%	-3%	30	-30%
CCOC(=O)C1(CCc2ccccc2)CCN(Cc2cccc3nccnc23)CC1	i	-99*	-8%	-3%	-34	8%
O=C(CN1Cc2ccccc2OC(c2ccsc2)C1)NCc1ccc2c(c1)OCO2 (stereo not given)	nt	nt	nt	-4%	nt	nt
CN(C)CCN(Cc1ccco1)C(=O)c1oc2ccccc2c1NC(=O)COc1ccccc1	i	-95*	-5%	-7%	-33	-36%
Cc1ccc(Sc2ccc(CN3CCCC3)cc2[N+](=O)[O-])cc1	i	-93*	11%	0%	17	-52%
COc1ccc(C(=O)C=Cc2ccc(OCc3ccccc3)c(OC)c2)cc1OC	i	-72*	nt	1%	-11	9%
COc1ccc(C(=O)Nc2oc(-c3ccccc3)c(-c3ccccc3)c2C#N)cc1	i	-70*	19%	-6%	0	26%
CN(C)c1ccc(/C=C/c2ccnc3ccc(N)cc23)cc1	nt	nt	nt	0%	nt	nt
O=C(O)c1ccc(/C=N/NC(=O)c2ccc(CN3c4cccc5cccc(c45)S3(=O)=O)cc2)cc1	i	-23	4%	-6%	-8	-12%
Cc1ccnc2ccc3ccccc3c12	nt	nt	nt	-5%	nt	nt
O=c1[nH]c(=S)c2n[nH]nc2[nH]1	nt	nt	nt	-1%	nt	nt
CCOc1ccc(-c2nnc(Nc3ccc(OC)c(C(=O)N4CCCCC4)c3)c3ccccc23)cc1	i	-4	35µM*	-2%	-27	-70%
COCC(C)NC(=O)C1CC(c2cccc(Br)c2)=NO1 (stereo not given)	-111%*	6	19%	-6%	-3	16%
COC(=O)c1ccc(CN2C[C@H](Sc3ccccn3)C[C@H]2C(=O)N(C)C)cc1	nt	nt	nt	-2%	nt	nt
c1ccc(COc2ncnc3c2ncn3CCCNCC(c2ccccc2)c2ccccc2)cc1	i	-72*	nt	-12%	-18	2%
Cc1cc(C)n(-c2ccc(C(=O)NCC3Cc4cc(-c5cnccn5)ccc4O3)cc2)n1 (stereo not given)	nt	nt	nt	-2%	nt	nt
COc1ccc(CCN2CCCC(CN(C)C(=O)c3ccoc3C)C2)cc1 (stereo not given)	i	nt	11%	-1%	15	0%[15.4 µM]
O=C(CSc1nc(O)cc(=O)n1-c1ccccc1)Nc1ccc2c3c(cccc13)CC2	i	1	7.1µM*	-3%	-3	-16%[15.4 µM]
Cc1ccc(CN(Cc2cc3cc(C)ccc3[nH]c2=O)C(=O)N2CCOCC2)cc1	-106%*	9	1%	-3%	-5	0%
CC(c1ccco1)N(C(=O)CSc1ccc(Br)cc1)c1ccccn1 (stereo not given)	i	-18	35µM*	0%	6	-6%
O=C(Nc1ccccc1C(=O)O)c1cccc(NC(=O)c2ccccc2Br)c1	i	12	0%	8%	0	-20%
O=C(c1cccnc1)C1CCCN(Cc2ccc3c(c2)CN(C(=O)c2cccs2)CCO3)C1 (stereo not given)	nt	nt	nt	-2%	nt	nt
CN(C)c1cc(F)c(C=O)cc1F	nt	nt	nt	-4%	nt	nt
CN(C(=S)NC(=O)c1ccc(Cl)cc1)C1CCCCC1	i	-15	7%	?	-74*	-47%
SMILES	Akt phos inh	KCNH2 3.1 inh	gsp antagonist	Glioma ERSR ind	hERG WT inh	gsp agonist
Cc1ccc(NC(=O)COC(=O)C2CCC(=O)N2)c(S(=O)(=O)N2CCOCC2)c1 (stereo not given)	-114%*	-40	7%	-5%	9	8%
CCOC(=O)C1(CCOc2ccccc2)CCN(Cc2nccn2CC)CC1	i	1	8%	-4%	14	24%
O=C(c1ccc(N2CCN(C(=O)c3ccc(F)cc3F)CC2)cc1)c1cccc(F)c1	i	-3	35µM*	1%	-5	-1%
Cc1ccc(NC(=O)/C=C/c2ccc(S(=O)(=O)N3CCOCC3)cc2)cc1S(=O)(=O)N(C)C	i	2	35µM*	-1%	-3	13%[15.4 µM]
COc1cc(OC)c(CN2CCC(CO)(CCOc3ccccc3)CC2)c(OC)c1	i	nt	10%	-3%	-105*	7%
O=C(NN=C1CCCC1)c1ccc([N+](=O)[O-])cc1	i	0	3%	-4%	-222*	4%
CC(=O)c1c(C)[nH]c(C(=O)N2CCN(C(=O)c3ccco3)CC2)c1C	i	-211*	-2%	6%	-1	-21%
COc1ccc(C(=O)C2CCCN(Cc3cccn3-c3nccs3)C2)cc1F (stereo not given)	i	-117*	11%	-4%	-103*	-47%
CC(C)Cn1c(N)c(C(=O)COC(=O)c2cnc(Cl)c(Cl)c2)c(=O)n(C)c1=O	i	?	35µM*	8%	-8	-40%
COCc1ccc(C(=O)Nc2cccc(S(=O)(=O)N(C)c3ccccc3)c2)cc1	i	-6	-22%	-5%	-3	23%
Cc1ccsc1C(=O)C1CCCN(Cc2cccn2-c2ccc(Cl)cn2)C1 (stereo not given)	i	-15	-6%	-8%	-107*	-12%
Cc1cc(/C=C2/NC(=O)N(Cc3ccccc3F)C2=O)c(C)n1C(C)C	i	-4	11µM*	6%	-1	-5%[15.4 µM]
Clc1ccc(/C=C/c2ccnc3ccccc23)c(Cl)c1	nt	nt	nt	-1%	nt	nt
CCn1cc(CN2CCOc3ccc(C(O)C4CCCCC4)cc3C2)c(C)n1 (stereo not given)	nt	nt	nt	-5%	nt	nt
CC(NC(=O)c1cc(COc2ccc3ncccc3c2)on1)c1ccc(F)cc1 (stereo not given)	i	10	28µM*	-5%	-10	-6%
CCOc1cc(/C=C(\C#N)C(=O)Nc2cccc(C(=O)O)c2)ccc1OCc1ccccc1Cl	i	-22	?	2%	-8	-21%
CC[C@H](C)[C@H](NC(=O)[C@@H](NC(=O)CNC(=O)[C@@H](N)CC(C)C)[C@@H](C)O)C(=O)N1CCC[C@H]1C(=O)NCC(=O)O	nt	nt	nt	-8%	nt	nt
COC(=O)[C@@H]1C[C@@H](NC(=O)c2cnsn2)CN1Cc1ccc(Cl)cc1	nt	nt	nt	1%	nt	nt
Cc1cccc2cc(CN(CC3CCCO3)C(=O)c3ccccc3F)c(N(C)C)nc12 (stereo not given)	nt	nt	nt	-5%	nt	nt
Cc1ccc(SCc2c(C(=O)N/N=C/c3ccc4c(c3)OCO4)nnn2-c2nonc2N)cc1	i	16	?	6%	1	-14%
